# Measurements: PubChem BioAssay AID624047 (National Center for Advancing Translational Sciences (NCATS), 2012)
# Active and inactive are the calls of the source. The call rests on the fitted dose curve; in most records, active means well fitted inhibition curve with a large enough effect; inactive means flat fitted curve, though single readings scatter.
# Molecular target: Dual specificity protein kinase CLK1 (Homo sapiens) (UniProt P49759)
# Assay: Reaction Biology data for inhibitors of CLK1: Probe SAR
# Conditions: Reaction Biology CLK1 kinase assay, 10 uM ATP; series mostly up to 10 µM
# From the text: Alternative splicing of pre-mRNAs plays a major role in the regulation of eukaryotic gene expression. Alternative splicing is now thought to be one of the primary reasons for the complexity of higher organisms leading to an average of three protein isoforms per gene. Aberrant splicing can lead to a number of diseases and is known to play a role in rare genetic diseases such as progeria syndrome. Hutchinson-Gilford Progeria Syndrome (HGPS) is a pediatric premature aging disease caused by a spontaneous mutation in the lamin A/C (LMNA) gene due to a single point mutation in the lamin A gene effecting 1 in 4 million people. To identify both specific splicing modulators of the lamin A gene as well as general splicing modulators, a cell-based HTS assay was developed using a minigene reporter system (AIDs, 1459 & 1487). […] This AID summarizes the characterization of lead compounds in Clk1. NIH Molecular Libraries Probe Production Centers Network [MLPCN] NIH Chemical Genomics Center [NCGC] MLPCN Grant: MH084827 Assay Submitter (PI): Tom Misteli
# Compound IC50s were determined at Reaction Biology (http://www.reactionbiology.com) with ten concentration points starting at 10 uM in the assay using a 3-fold dilution series. The control compound staurosporine was also tested in the 10-dose IC50 mode with the same 3-fold serial dilution, again starting at 10 uM. All kinase reactions were performed using 10 uM ATP in the assay. 100% activity was taken from kinase reactions with DMSO alone (the vehicle used for compound stock solutions).
# Dual specificity protein kinase CLK1 (Homo sapiens), sequence (P49759 whole entry, looked up): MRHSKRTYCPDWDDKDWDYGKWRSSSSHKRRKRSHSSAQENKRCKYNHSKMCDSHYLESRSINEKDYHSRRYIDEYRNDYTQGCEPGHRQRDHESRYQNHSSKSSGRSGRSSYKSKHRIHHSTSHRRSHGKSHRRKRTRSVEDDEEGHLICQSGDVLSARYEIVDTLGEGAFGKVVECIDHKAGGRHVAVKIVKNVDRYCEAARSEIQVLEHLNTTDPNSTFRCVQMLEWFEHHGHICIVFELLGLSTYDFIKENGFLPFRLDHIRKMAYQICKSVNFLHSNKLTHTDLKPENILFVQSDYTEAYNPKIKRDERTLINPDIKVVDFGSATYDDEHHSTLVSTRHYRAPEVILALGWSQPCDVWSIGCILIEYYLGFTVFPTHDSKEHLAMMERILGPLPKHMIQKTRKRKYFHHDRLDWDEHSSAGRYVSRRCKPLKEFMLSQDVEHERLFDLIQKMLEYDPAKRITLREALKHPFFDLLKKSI
row,Compound,Potency
1,Clc1ccc(CNc2nccc(-c3ccc4c(c3)OCO4)n2)cc1Cl,8.3 nM (active)
2,Clc1cc(Cl)cc(CNc2ncncc2-c2ccc3c(c2)OCO3)c1,68.4 nM (active)
3,c1cncc(CNc2ncncc2-c2ccc3c(c2)OCO3)c1,4800 nM (active)
4,Clc1ccc(CNc2ccnc(-c3ccc4c(c3)OCO4)n2)cc1Cl,inactive
5,O=[N+]([O-])c1cc(Nc2nccc(-c3ccc4c(c3)OCO4)n2)cc(C(F)(F)F)c1,32.3 nM (active)
6,FC(F)(F)c1cc(Br)cc(Nc2nccc(-c3ccc4c(c3)OCO4)n2)c1,102 nM (active)
7,Clc1ccc(CNc2nccc(-c3ccc4c(c3)OCCO4)n2)cc1Cl,15.8 nM (active)
8,Cc1nc(CN(C)c2ncnc3ccc(-c4ccc5[nH]ncc5c4)cc23)cs1,47.5 nM (active)
9,COc1ccc(-c2ccnc(NCc3ccc(Cl)cc3)n2)cc1,277 nM (active)
10,Cc1c(-c2ccnc(NCc3cccnc3)n2)sc(=O)n1C,44.9 nM (active)
11,Brc1ccc(CNc2nccc(-c3ccc4c(c3)OCO4)n2)cc1Br,24.1 nM (active)
12,Clc1ccc(CNc2ncncc2-c2ccc3c(c2)OCO3)cc1Cl,626 nM (active)
13,c1cc(-c2ccc3c(c2)OCO3)nc(Nc2ccc3c(c2)OCO3)n1,180 nM (active)
14,c1cncc(CNc2nccc(-c3ccc4c(c3)OCO4)n2)c1,11.3 nM (active)
15,Cc1nc(CN(C)c2ncnc3ccc(-c4ccc5c(c4)OCO5)cc23)cs1,9.3 nM (active)
16,COc1cccc(-c2ccnc(NCc3ccc(Cl)cc3)n2)c1,inactive
17,c1cncc(CNc2ccnc(-c3ccc4[nH]ncc4c3)n2)c1,964 nM (active)

row,Compound,Potency
1,Brc1cc(Br)cc(CNc2nccc(-c3ccc4c(c3)OCO4)n2)c1,13 nM (active)
2,Cc1nc(CNc2ncnc3ccc(-c4ccc5c(c4)OCO5)cc23)cs1,30.4 nM (active)
3,c1nc(NCC2CCCO2)c2cc(-c3ccc4c(c3)OCO4)ccc2n1 (stereo not drawn),52.8 nM (active)
4,COc1ccc(-c2ccnc(NCc3ccc(Cl)c(Cl)c3)n2)cc1OC,inactive
5,COc1ccc(-c2ccnc(NCc3ccc(Cl)c(Cl)c3)n2)cc1,76.5 nM (active)
6,c1cncc(CNc2nccc(-c3ccc4[nH]ncc4c3)n2)c1,72.8 nM (active)
7,Clc1ccc(Nc2nccc(-c3ccc4c(c3)OCO4)n2)cc1,1260 nM (active)
8,Cc1c(-c2ccnc(NCc3ccc(Cl)cc3)n2)sc(=O)n1C,74.8 nM (active)
9,Clc1ccc(CNc2nccc(-c3ccc4[nH]ncc4c3)n2)cc1Cl,41.5 nM (active)
10,Clc1cc(Cl)cc(CNc2nccc(-c3ccc4c(c3)OCO4)n2)c1,1.9 nM (active)
11,Clc1ccc(CNc2nccc(-c3ccc4cn[nH]c4c3)n2)cc1Cl,183 nM (active)
12,FC(F)(F)c1cccc(Nc2nccc(-c3ccc4c(c3)OCO4)n2)c1,33.6 nM (active)
13,Clc1ccc(CNc2ccnc(-c3ccc4[nH]ncc4c3)n2)cc1Cl,1780 nM (active)
14,c1cncc(CNc2ccnc(-c3ccc4cn[nH]c4c3)n2)c1,1600 nM (active)
15,Clc1ccc(CNc2ncncc2-c2ccc3c(c2)OCO3)cc1,2370 nM (active)
16,COc1cccc(-c2ccnc(NCc3ccc(Cl)c(Cl)c3)n2)c1,5460 nM (active)
